Measured values reported in article PMC7819943, “Rice protein-binding microarrays: a tool to detect cis-acting elements near promoter regions in rice”.
Over roughly 68,000 sequences, “fluorescence intensity (a.u.)” has its median near 9,100; the highest 2% begin near 16,000. Many of the other results were omitted from the sample, so the highest values are more common in it than they were.

Each sequence was assayed against OsWRKY34 (Oryza sativa, UniProt Q0JBA9 1-250) (assay: protein-binding microarray (RPBM); PBS, 2% BSA, 51.3 ng/ul salmon testes DNA, 50 uM zinc acetate, 200 nM TF, 25 C, 1 h; high values mean tight binding). Settings: protein: recombinant; tags: N-terminal polyhistidine and DsRed monomer fusion (pET32a); label: CyDye5-dUTP incorporated in the synthesized complementary strand; 3' TTTTT single-stranded linker to array surface; dsDNA, one strand shown.
Outline: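 The binding signal for each feature is its fluorescence intensity in arbitrary units. An Axon 4000B scanner was used to read a custom Agilent array that had been made double-stranded with Cy5-dUTP primer extension, blocked with 2% BSA, incubated at 25 °C for 1 h with 200 nM protein in PBS, 2% BSA, salmon testes DNA and 50 µM zinc acetate, and washed. The protein was an N-terminal polyhistidine–DsRed transcription factor fusion from E. coli BL21-CodonPlus, purified on Ni–NTA.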

Sequence of OsWRKY34 (Q0JBA9 entry or part of it): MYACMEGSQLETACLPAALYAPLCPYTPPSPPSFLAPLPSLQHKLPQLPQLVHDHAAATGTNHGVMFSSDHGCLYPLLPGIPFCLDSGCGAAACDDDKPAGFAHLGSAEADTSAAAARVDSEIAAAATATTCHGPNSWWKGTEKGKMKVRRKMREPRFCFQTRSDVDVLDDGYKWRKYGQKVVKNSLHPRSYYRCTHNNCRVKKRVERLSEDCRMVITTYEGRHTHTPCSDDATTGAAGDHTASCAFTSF

Row | Sequence | binding signal
1 | CTCCGGGGAATATCTATGGGTCTTGTGGGTGTAGGGAGGACGGAGTCACCTAGTGCAG | 8770 fluorescence intensity (a.u.)
2 | GTCTCGTGGCACCTCAATTTATTAATCACTACCCCTATACCGGAGTCACCTAGTGCAG | 8710 fluorescence intensity (a.u.)
3 | GGTTCTTTGTTTCCGTTTGCTTTACCATTTTTGTTCCTTTCGGAGTCACCTAGTGCAG | 10000 fluorescence intensity (a.u.)
4 | AAACCCTCTCTCTCTCTCTCTCTCACACACACACGCAAACCGGAGTCACCTAGTGCAG | 10300 fluorescence intensity (a.u.)
5 | TGTGTACTATTTTTTCTACCGTTGGATACAAATATGAGGGCGGAGTCACCTAGTGCAG | 8510 fluorescence intensity (a.u.)
6 | ATCACCTTGCTCGATCGCCTCCGTTGTTTTGCACTAAATTCGGAGTCACCTAGTGCAG | 8620 fluorescence intensity (a.u.)
7 | GCCTTCTCCATCTCTCTGCTTCTTTTGTTTGTTTTTCTTTCGGAGTCACCTAGTGCAG | 13000 fluorescence intensity (a.u.)
8 | TCTCTCTCACTCTTCCGGTCTTCCCTGGGCAGGCTAGCCGCGGAGTCACCTAGTGCAG | 8840 fluorescence intensity (a.u.)
9 | GGTGGGACGTGGTGGGCGTCAAGGCGGCGGTGGGAGGGGACGGAGTCACCTAGTGCAG | 20400 fluorescence intensity (a.u.)
10 | ATACTCGCTCCGTGTTTTAATATATGACGCTGTTGATTTTCGGAGTCACCTAGTGCAG | 12700 fluorescence intensity (a.u.)
11 | CTAAATGTTTGACACCGTTGACTTTTTTAAATATGTTTGACGGAGTCACCTAGTGCAG | 23300 fluorescence intensity (a.u.)
12 | GTTGGGGAGAAGGGGTGGTAAAATTTCTGGTATTATGGTTCGGAGTCACCTAGTGCAG | 11700 fluorescence intensity (a.u.)
13 | TCGTTCGTTGGTTTGTTTTTTTTTTCTTTTCTCGCGTACACGGAGTCACCTAGTGCAG | 11600 fluorescence intensity (a.u.)
14 | AAACCTCGCATGCCAATAGTTGGGAACGCCGGGGCGGGGTCGGAGTCACCTAGTGCAG | 9340 fluorescence intensity (a.u.)
15 | CTCCCTCTATCAAAAAAATGTTTGACGCCGTTGACTTTTTCGGAGTCACCTAGTGCAG | 25600 fluorescence intensity (a.u.)
16 | TTTTTAGTACATGTTTGACCGTTCGTCTTATTCAAAAAATCGGAGTCACCTAGTGCAG | 10700 fluorescence intensity (a.u.)
17 | CTTTTGCACTCGAGATATTTCATCAGTTCTTGCCATTTCACGGAGTCACCTAGTGCAG | 16500 fluorescence intensity (a.u.)
18 | CTGGTTACTTTCTCATTTCTTCCTCGCTCGCGCGCTCTCTCGGAGTCACCTAGTGCAG | 10800 fluorescence intensity (a.u.)
19 | GTTTGACTTTTTTACTAGTCAAACTTATTTAAGTTTGACCCGGAGTCACCTAGTGCAG | 17500 fluorescence intensity (a.u.)
20 | CCGTGCCCACCTGAGCTCGCTTCGCCGCCATTGGCAGCCTCGGAGTCACCTAGTGCAG | 9100 fluorescence intensity (a.u.)
21 | GCTGTTGACTTTCGACCTACGTTTGACCATTCGTTTTATTCGGAGTCACCTAGTGCAG | 20600 fluorescence intensity (a.u.)
22 | CGTCGATCTCTATCTCTCTCTCTCGCTTGTTCTTCTTCACCGGAGTCACCTAGTGCAG | 15200 fluorescence intensity (a.u.)
23 | AGTTGAGGGATCCGTTGTATCTGGTTTTGCGGTTGAAGGACGGAGTCACCTAGTGCAG | 8570 fluorescence intensity (a.u.)
24 | GCCATGAAACCTCCTTTGCTCACTGCTTTGGAACCATACTCGGAGTCACCTAGTGCAG | 9020 fluorescence intensity (a.u.)
25 | CTCCCTCCCACTCCCCTTTTCGTAATTCCTTCCGCGCTTTCGGAGTCACCTAGTGCAG | 8150 fluorescence intensity (a.u.)
26 | ACGCCTACAATGGTACTGTGTTTTTTTTATGATAGCGGTGCGGAGTCACCTAGTGCAG | 8060 fluorescence intensity (a.u.)
27 | CCTAAATGGTTTTGCTTGGACACTTCTGGTTACCTTGCATCGGAGTCACCTAGTGCAG | 11900 fluorescence intensity (a.u.)

Row | Sequence | binding signal
28 | ACTCTTTACTCTTTCTTTTCTTCTTTCTTTTTTGGCGGGGCGGAGTCACCTAGTGCAG | 21200 fluorescence intensity (a.u.)
29 | TCTTTTTGTTTGACTTTTTTAAAACCACAGGTCACCCTTACGGAGTCACCTAGTGCAG | 14800 fluorescence intensity (a.u.)
30 | TTCTTTTCTTTTTTTCTTTGCGGGGATTTCATATAGGATTCGGAGTCACCTAGTGCAG | 8510 fluorescence intensity (a.u.)
31 | GTTGGGCTTCCTTATTGGGTTGGGCTACCTGTCTGATTTTCGGAGTCACCTAGTGCAG | 16600 fluorescence intensity (a.u.)
32 | TGGCGCGTGGGAGGGTCAGCCTAGGGCGTCGGAGGGGCGGCGGAGTCACCTAGTGCAG | 13400 fluorescence intensity (a.u.)
33 | TTTCTTTTTCTTGGTTTTTTTTTGTCTTTTCTTCTTTTTCCGGAGTCACCTAGTGCAG | 18200 fluorescence intensity (a.u.)
34 | CCGGGACGTGTGCCGCCGCTTAAGCCCGCTCTTTATACGTCGGAGTCACCTAGTGCAG | 9690 fluorescence intensity (a.u.)
35 | TTCATGTCAGAATCCTATGTTTTTCCTATTCCTTTGTTTTCGGAGTCACCTAGTGCAG | 11000 fluorescence intensity (a.u.)
36 | TTTTAAACATGTTTGACCGTTCGTCTTATTCAAAAAATTTCGGAGTCACCTAGTGCAG | 8310 fluorescence intensity (a.u.)
37 | TCTCTTTTCTTTTCTTTCTTTTTATTTTGTTGTTCCTTTACGGAGTCACCTAGTGCAG | 12600 fluorescence intensity (a.u.)
38 | GAATTCTTGTGTTCCAAGCATTTCGATTTGCTCCTCTCTTCGGAGTCACCTAGTGCAG | 9020 fluorescence intensity (a.u.)
39 | TCTTATATGTTATGCAAGTATGTTTCTATCTCGTATCTTCCGGAGTCACCTAGTGCAG | 16500 fluorescence intensity (a.u.)
40 | TTGTCCTCAGCCGGCAGTGTAGGTTCCGGGAGGGCGGGGTCGGAGTCACCTAGTGCAG | 19300 fluorescence intensity (a.u.)
41 | ACTCTCTCCGTCCTTAAATATTTGACGCCGTTGACTTTTTCGGAGTCACCTAGTGCAG | 30600 fluorescence intensity (a.u.)
42 | GCGGAGGCAGGGAGGGTTTTGGAATTTTCGGCCGCCGTTGCGGAGTCACCTAGTGCAG | 10100 fluorescence intensity (a.u.)
43 | TAGTTGTCAGGTCGCTCCGCTTCATTCTGCTGTGCATTTTCGGAGTCACCTAGTGCAG | 10100 fluorescence intensity (a.u.)
44 | GGAGATCTTATACCCGATTTTACTGTTGAGGATTGTGACTCGGAGTCACCTAGTGCAG | 8640 fluorescence intensity (a.u.)
45 | ACCACCACCACCACCGCCCGCCAAGCGCGGCCCGCCCGACCGGAGTCACCTAGTGCAG | 8720 fluorescence intensity (a.u.)
46 | CGGTGGTGGTGGATGCTGGCGCTGGCGGTGGGCGCGAGCTCGGAGTCACCTAGTGCAG | 10100 fluorescence intensity (a.u.)
47 | TTGGCGCGCGGTTGGTGGGGCGGTGGTGGTGGTGGTGCCTCGGAGTCACCTAGTGCAG | 17400 fluorescence intensity (a.u.)
48 | CGAGCTGCTGATGGCCCCTATGCCACATCTACTATGCATGCGGAGTCACCTAGTGCAG | 17100 fluorescence intensity (a.u.)
49 | CAAGCCGGGCGGGAGCCGTGGCGGCGGCCGGGCGGGCGGGCGGAGTCACCTAGTGCAG | 8260 fluorescence intensity (a.u.)
50 | GTTGACTTTTTTTAAAATATGTTTGACCGTTCATATTATTCGGAGTCACCTAGTGCAG | 8770 fluorescence intensity (a.u.)
51 | TCTTAGACGGTCCTGACTCGAGGCCCATATATATGCTGGGCGGAGTCACCTAGTGCAG | 19900 fluorescence intensity (a.u.)
52 | GGCTCGCGGAGGGCGGGGCTGGGATGGTGGCGGATGGGAGCGGAGTCACCTAGTGCAG | 10800 fluorescence intensity (a.u.)
53 | TCATTCTTTTTCTCAATGTACTTGGATTTTTTTCATGTTTCGGAGTCACCTAGTGCAG | 12200 fluorescence intensity (a.u.)
54 | GTCAACTGCCTATCCTAGATATCTATCACTACCGAAAGCCCGGAGTCACCTAGTGCAG | 8930 fluorescence intensity (a.u.)
